Assay in all cases: DAPPL (digital affinity profiling via proximity ligation, sequencing); 10 mM Tris-HCl pH 7.5, 50 mM NaCl, 1 mM DTT, 4% glycerol, room temperature, 30 min; GST-TFs on glutathione beads, 16-mer random dsDNA library, 0.1% formaldehyde crosslink after washing; high values mean tight binding
In experiment [1] the target is T1, FEV (Homo sapiens, UniProt Q99581 1-238).
T1 sequence: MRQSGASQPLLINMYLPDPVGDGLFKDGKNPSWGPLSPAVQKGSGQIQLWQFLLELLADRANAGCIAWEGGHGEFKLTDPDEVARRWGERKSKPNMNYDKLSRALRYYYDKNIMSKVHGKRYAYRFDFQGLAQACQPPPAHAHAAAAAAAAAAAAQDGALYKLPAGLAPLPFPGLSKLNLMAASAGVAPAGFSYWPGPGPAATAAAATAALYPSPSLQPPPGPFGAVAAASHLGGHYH
The settings on record: protein: recombinant; tags: N-terminal GST; dsDNA, one strand shown. In a few lines: (§1)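 Human transcription factors fused to GST were expressed in yeast, captured on glutathione beads, given DNA barcodes and pooled with a GST-only negative control. Pools were incubated with 200 nmole of a 16-mer random double-stranded DNA library in Tris/NaCl/DTT/glycerol buffer at room temperature for 30 min. They were then washed, crosslinked with 0.1% formaldehyde, proximity-ligated (BsaI/T4 ligase, 1 h, 37 °C), PCR-amplified and sequenced on an Illumina NextSeq500. Binding signal is each 6-mer's read frequency for a factor divided by its frequency for the GST control.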

Experiment [2] concerns the target ETV5 (Homo sapiens, UniProt P41161 1-510). To be noted: protein: recombinant; tags: N-terminal GST; dsDNA, one strand shown. In a few lines:
as §1

The target in experiment [3] is HSF1 (Homo sapiens, UniProt Q00613 1-529). To be noted: protein: recombinant; tags: N-terminal GST; chain copies: 3; dsDNA, one strand shown. In short, it runs like this: as §1
HSF1, sequence (Q00613 whole entry): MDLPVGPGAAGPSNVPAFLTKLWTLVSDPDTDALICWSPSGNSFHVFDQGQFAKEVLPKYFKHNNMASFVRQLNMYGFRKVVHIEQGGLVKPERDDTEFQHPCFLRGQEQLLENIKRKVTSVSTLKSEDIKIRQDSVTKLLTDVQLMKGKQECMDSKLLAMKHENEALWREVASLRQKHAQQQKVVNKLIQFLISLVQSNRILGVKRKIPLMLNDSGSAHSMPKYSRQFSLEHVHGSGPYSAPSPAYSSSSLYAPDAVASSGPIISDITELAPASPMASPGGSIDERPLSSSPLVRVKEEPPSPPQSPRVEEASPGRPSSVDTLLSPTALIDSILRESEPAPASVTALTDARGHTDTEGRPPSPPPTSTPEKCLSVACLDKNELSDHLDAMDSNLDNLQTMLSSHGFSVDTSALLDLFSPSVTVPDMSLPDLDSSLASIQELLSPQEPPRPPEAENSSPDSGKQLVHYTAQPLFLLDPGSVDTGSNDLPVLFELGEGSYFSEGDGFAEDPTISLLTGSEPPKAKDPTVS
Experiment [4] deals with T2, SPIC (Homo sapiens, UniProt Q8N5J4 1-248).
T2 sequence: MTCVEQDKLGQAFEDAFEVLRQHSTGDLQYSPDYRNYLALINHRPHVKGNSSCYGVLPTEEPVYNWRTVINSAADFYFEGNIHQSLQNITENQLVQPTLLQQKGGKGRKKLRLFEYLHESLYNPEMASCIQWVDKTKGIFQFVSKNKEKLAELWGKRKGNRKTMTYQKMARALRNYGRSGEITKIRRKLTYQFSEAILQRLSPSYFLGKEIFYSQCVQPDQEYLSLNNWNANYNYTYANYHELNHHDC
To be noted: protein: recombinant; tags: N-terminal GST; dsDNA, one strand shown. In a few lines:
as §1

In experiment [5] the target is ELF4 (Homo sapiens, UniProt Q99607 1-663). The settings on record: protein: recombinant; tags: N-terminal GST; dsDNA, one strand shown. In a few lines:
as §1

The target in experiment [6] is T3, ELK4 (Homo sapiens, UniProt P28324-2 1-405).
T3 sequence: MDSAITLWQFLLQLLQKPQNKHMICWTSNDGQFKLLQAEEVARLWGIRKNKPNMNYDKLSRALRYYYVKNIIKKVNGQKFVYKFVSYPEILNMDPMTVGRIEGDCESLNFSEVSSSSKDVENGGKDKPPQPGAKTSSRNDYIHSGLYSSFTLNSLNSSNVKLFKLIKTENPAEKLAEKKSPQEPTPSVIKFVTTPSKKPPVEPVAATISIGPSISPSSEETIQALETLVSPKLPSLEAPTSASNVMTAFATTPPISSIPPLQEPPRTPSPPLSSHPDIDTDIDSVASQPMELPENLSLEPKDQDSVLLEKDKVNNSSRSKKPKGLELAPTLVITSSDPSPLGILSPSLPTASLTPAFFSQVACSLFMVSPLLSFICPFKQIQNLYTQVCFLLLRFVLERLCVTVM
The settings on record: protein: recombinant; tags: N-terminal GST; dsDNA, one strand shown. In a few lines:
as §1

The target in experiment [7] is T4, ETV2 (Homo sapiens, UniProt O00321 1-342).
T4 sequence: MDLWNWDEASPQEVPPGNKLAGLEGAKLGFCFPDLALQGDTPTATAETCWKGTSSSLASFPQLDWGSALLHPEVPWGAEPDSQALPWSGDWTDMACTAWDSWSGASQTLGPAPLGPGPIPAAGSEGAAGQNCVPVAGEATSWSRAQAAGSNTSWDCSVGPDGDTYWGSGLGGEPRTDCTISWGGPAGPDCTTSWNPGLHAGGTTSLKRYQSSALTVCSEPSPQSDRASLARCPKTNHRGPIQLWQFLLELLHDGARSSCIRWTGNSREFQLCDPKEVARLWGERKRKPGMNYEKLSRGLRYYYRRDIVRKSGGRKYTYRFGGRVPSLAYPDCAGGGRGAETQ
The settings on record: protein: recombinant; tags: N-terminal GST; dsDNA, one strand shown. In a few lines: as §1

Experiment [8] deals with T5, ELF3 (Homo sapiens, UniProt P78545 1-371).
T5 sequence: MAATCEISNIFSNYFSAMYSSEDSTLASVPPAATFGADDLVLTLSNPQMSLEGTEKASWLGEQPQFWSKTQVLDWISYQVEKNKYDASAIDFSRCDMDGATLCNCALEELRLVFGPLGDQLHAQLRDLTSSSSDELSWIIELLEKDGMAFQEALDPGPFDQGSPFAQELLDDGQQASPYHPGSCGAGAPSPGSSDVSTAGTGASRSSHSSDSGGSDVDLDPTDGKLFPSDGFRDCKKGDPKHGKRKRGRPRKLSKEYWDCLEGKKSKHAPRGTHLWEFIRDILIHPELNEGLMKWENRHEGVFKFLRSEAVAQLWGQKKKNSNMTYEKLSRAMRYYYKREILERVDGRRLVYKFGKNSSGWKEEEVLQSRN
The settings on record: protein: recombinant; tags: N-terminal GST; dsDNA, one strand shown. In a few lines: as §1

Experiment [9] addresses ETV1 (Homo sapiens, UniProt P50549 1-477). To be noted: protein: recombinant; tags: N-terminal GST; dsDNA, one strand shown. In short, it runs like this: as §1
In experiment [10] the target is CRX (Homo sapiens, UniProt O43186 1-299). The settings on record: protein: recombinant; tags: N-terminal GST; dsDNA, one strand shown. In a few lines: as §1
CRX, sequence (O43186 whole entry): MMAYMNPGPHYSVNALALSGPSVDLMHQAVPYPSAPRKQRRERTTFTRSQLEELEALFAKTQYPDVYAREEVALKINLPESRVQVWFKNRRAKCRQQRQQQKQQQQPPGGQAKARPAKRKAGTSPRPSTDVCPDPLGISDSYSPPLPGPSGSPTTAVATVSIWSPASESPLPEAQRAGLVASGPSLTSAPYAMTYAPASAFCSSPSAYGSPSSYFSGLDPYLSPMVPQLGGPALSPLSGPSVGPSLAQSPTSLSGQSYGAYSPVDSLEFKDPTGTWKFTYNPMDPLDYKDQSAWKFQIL

ELF4, sequence (Q99607 whole entry): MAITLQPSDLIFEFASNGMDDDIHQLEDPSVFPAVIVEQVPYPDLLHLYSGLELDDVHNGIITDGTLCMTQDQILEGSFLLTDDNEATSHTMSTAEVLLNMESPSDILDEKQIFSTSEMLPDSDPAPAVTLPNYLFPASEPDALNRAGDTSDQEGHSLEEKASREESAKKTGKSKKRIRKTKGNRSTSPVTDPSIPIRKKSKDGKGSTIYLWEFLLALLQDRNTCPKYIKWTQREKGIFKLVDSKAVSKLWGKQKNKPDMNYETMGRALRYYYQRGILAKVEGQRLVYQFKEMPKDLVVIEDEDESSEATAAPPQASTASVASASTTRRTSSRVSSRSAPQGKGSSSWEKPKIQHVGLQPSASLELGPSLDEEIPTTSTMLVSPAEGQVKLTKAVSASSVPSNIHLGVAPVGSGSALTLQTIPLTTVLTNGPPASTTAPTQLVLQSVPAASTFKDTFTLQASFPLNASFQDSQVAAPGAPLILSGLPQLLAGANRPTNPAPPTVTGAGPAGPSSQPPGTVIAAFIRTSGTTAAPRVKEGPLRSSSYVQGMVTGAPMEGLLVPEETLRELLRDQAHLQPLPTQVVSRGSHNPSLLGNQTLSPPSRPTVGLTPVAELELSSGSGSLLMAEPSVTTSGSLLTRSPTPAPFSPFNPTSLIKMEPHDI
ETV1, sequence (P50549 whole entry): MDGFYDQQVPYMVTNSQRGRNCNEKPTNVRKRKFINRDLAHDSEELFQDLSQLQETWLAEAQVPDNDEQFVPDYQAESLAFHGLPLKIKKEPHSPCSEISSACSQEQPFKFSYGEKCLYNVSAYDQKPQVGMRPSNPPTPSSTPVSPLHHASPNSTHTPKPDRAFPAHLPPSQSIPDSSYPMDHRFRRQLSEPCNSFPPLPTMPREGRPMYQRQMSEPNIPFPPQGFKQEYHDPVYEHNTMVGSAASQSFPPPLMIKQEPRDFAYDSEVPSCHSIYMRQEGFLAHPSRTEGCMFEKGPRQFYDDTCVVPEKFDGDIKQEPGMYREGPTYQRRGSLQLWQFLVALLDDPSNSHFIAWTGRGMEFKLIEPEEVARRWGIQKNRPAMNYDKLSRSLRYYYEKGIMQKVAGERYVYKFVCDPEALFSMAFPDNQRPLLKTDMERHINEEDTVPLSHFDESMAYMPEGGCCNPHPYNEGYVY
ETV5, sequence (P41161 whole entry): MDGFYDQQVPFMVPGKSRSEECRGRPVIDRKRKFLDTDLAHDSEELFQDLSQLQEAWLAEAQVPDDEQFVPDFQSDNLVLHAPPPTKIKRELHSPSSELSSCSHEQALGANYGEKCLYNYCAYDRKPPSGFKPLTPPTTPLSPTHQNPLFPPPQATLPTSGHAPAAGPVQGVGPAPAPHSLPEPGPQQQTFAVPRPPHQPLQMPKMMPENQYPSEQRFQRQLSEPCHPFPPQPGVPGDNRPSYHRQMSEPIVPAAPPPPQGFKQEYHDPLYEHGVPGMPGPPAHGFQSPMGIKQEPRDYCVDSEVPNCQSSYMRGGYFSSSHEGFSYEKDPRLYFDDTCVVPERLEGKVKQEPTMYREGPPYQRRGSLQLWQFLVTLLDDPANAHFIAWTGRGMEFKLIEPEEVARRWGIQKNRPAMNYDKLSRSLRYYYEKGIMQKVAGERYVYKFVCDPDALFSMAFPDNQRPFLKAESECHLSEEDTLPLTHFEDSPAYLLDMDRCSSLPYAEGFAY

As for ACTGCG, the binding signal in experiment [1] was 1.26 fold enrichment (6-mer frequency, TF over GST control); in experiment [2], 1.21 fold enrichment (6-mer frequency, TF over GST control); in [3], 1.06 fold enrichment (6-mer frequency, TF over GST control); in experiment [4], 1.14 fold enrichment (6-mer frequency, TF over GST control); in experiment [5] it was 1.28 fold enrichment (6-mer frequency, TF over GST control); in experiment [6], 1.06 fold enrichment (6-mer frequency, TF over GST control). Besides, the binding signal in experiment [7] is 1.42 fold enrichment (6-mer frequency, TF over GST control); in experiment [8], 1.16 fold enrichment (6-mer frequency, TF over GST control); in experiment [9], 1.27 fold enrichment (6-mer frequency, TF over GST control).

CACGAC: the binding signal in [1] is 1.29 fold enrichment (6-mer frequency, TF over GST control); in [2], 1.28 fold enrichment (6-mer frequency, TF over GST control); in [3], 1.05 fold enrichment (6-mer frequency, TF over GST control); in experiment [4] it was 1.26 fold enrichment (6-mer frequency, TF over GST control); in [5], 1.35 fold enrichment (6-mer frequency, TF over GST control); in experiment [6] it was 1.53 fold enrichment (6-mer frequency, TF over GST control). The binding signal in experiment [7] was 1.34 fold enrichment (6-mer frequency, TF over GST control); in experiment [8], 1.32 fold enrichment (6-mer frequency, TF over GST control); in experiment [9] it was 1.15 fold enrichment (6-mer frequency, TF over GST control).

In the case of TCGATA, the binding signal in experiment [1] is 1.05 fold enrichment (6-mer frequency, TF over GST control); in [2], 1.07 fold enrichment (6-mer frequency, TF over GST control); in experiment [3], 1.35 fold enrichment (6-mer frequency, TF over GST control); in experiment [4], 1.28 fold enrichment (6-mer frequency, TF over GST control); in experiment [5] it was 1.15 fold enrichment (6-mer frequency, TF over GST control); in experiment [6] it was 1.16 fold enrichment (6-mer frequency, TF over GST control). Also, the binding signal is 1.16 fold enrichment (6-mer frequency, TF over GST control) in experiment [7]; 1.24 fold enrichment (6-mer frequency, TF over GST control) in [10]; 1.03 fold enrichment (6-mer frequency, TF over GST control) in experiment [9].

Take CGTACA: the binding signal in experiment [1] is 1.2 fold enrichment (6-mer frequency, TF over GST control); in experiment [2], 1.22 fold enrichment (6-mer frequency, TF over GST control); in [3] it was 1.02 fold enrichment (6-mer frequency, TF over GST control); in experiment [4] it was 1.31 fold enrichment (6-mer frequency, TF over GST control); in [5], 1.2 fold enrichment (6-mer frequency, TF over GST control); in [6] it was 1.24 fold enrichment (6-mer frequency, TF over GST control). Besides, the binding signal in [7] was 1.36 fold enrichment (6-mer frequency, TF over GST control); in [8], 1.27 fold enrichment (6-mer frequency, TF over GST control); in [9], 1.13 fold enrichment (6-mer frequency, TF over GST control).

In the case of CCATTC, the binding signal in [1] is 1.06 fold enrichment (6-mer frequency, TF over GST control); in experiment [2] it was 1.11 fold enrichment (6-mer frequency, TF over GST control); in [3], 1.15 fold enrichment (6-mer frequency, TF over GST control); in experiment [4] it was 1.14 fold enrichment (6-mer frequency, TF over GST control); in [5], 1.18 fold enrichment (6-mer frequency, TF over GST control); in experiment [6] it was 1.22 fold enrichment (6-mer frequency, TF over GST control). For the same sequence, the binding signal in [7] was 1.25 fold enrichment (6-mer frequency, TF over GST control); in experiment [8], 1.05 fold enrichment (6-mer frequency, TF over GST control); in [9] it was 1.14 fold enrichment (6-mer frequency, TF over GST control).

For the sequence CTGCCG, the binding signal in experiment [1] is 1.35 fold enrichment (6-mer frequency, TF over GST control); in experiment [2], 1.36 fold enrichment (6-mer frequency, TF over GST control); in [3], 1.04 fold enrichment (6-mer frequency, TF over GST control); in experiment [4] it was 1.31 fold enrichment (6-mer frequency, TF over GST control); in experiment [5], 1.28 fold enrichment (6-mer frequency, TF over GST control); in [6] it was 1.24 fold enrichment (6-mer frequency, TF over GST control). Also, the binding signal was 1.07 fold enrichment (6-mer frequency, TF over GST control) in [7]; 1.09 fold enrichment (6-mer frequency, TF over GST control) in experiment [8]; 1.34 fold enrichment (6-mer frequency, TF over GST control) in [9].

Take CTGGGT: the binding signal in experiment [1] was 1.06 fold enrichment (6-mer frequency, TF over GST control); in [2], 1.05 fold enrichment (6-mer frequency, TF over GST control); in experiment [3], 1.04 fold enrichment (6-mer frequency, TF over GST control); in experiment [4], 1.17 fold enrichment (6-mer frequency, TF over GST control); in experiment [5], 1.13 fold enrichment (6-mer frequency, TF over GST control); in [6] it was 1.2 fold enrichment (6-mer frequency, TF over GST control). Moreover, the binding signal is 1.22 fold enrichment (6-mer frequency, TF over GST control) in experiment [7] and 1.12 fold enrichment (6-mer frequency, TF over GST control) in [8].

For the sequence TCTGTC, the binding signal was 1.13 fold enrichment (6-mer frequency, TF over GST control) in [1]; 1.18 fold enrichment (6-mer frequency, TF over GST control) in experiment [2]; 1.07 fold enrichment (6-mer frequency, TF over GST control) in experiment [3]; 1.3 fold enrichment (6-mer frequency, TF over GST control) in [4]; 1.13 fold enrichment (6-mer frequency, TF over GST control) in experiment [5]; 1.27 fold enrichment (6-mer frequency, TF over GST control) in [6]. For the same sequence, the binding signal in [7] was 1.19 fold enrichment (6-mer frequency, TF over GST control); in experiment [8], 1.19 fold enrichment (6-mer frequency, TF over GST control); in [9], 1.23 fold enrichment (6-mer frequency, TF over GST control).

Values taken from article PMC7862700, “An all-to-all approach to the identification of sequence-specific readers for epigenetic DNA modifications on cytosine”.
